Measured values as given in PubChem BioAssay (NCATS).
Inconclusive results are not listed. Calls of active or inactive are those of the source. Unless noted, calls follow the shape of the dose curve; as a rule, active = well fitted curve in the direction sought with a large enough effect; inconclusive = small, poorly fitted or top-dose-only effect, or another doubt; inactive = no such curve, though single readings can be large; an effect the other way counts as inactive or inconclusive.

Columns and labels:
[1] = Cell Viability - LYMP2-005 (AID 967);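 also: series mostly up to about 92 µM; plate controls were DMSO only for no effect and 92 µM tetraoctylammonium bromide control for full effect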
In short: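 CellTiter-Glo luminescence (cellular ATP) read-out; LYMP2-005 lymphoblastoid cells, 2500/well, 5 h pre-incubation, then 24 h compound exposure at 37 C in complete medium. Tetraoctylammonium bromide positive control; AC50 by standard Hill fit.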

[2] = Cell Viability - LYMP2-009 (AID 968);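 also: series mostly up to about 92 µM; 0% = DMSO alone and the full-kill end = tetraoctylammonium bromide at 92 µM; nearly all actives have a fitted effect of over 55% in size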
[3] = Cell Viability - LYMP2-011 (AID 969);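 also: 0% = DMSO only and full inhibition = 92 µM tetraoctylammonium bromide; nearly all actives have a fitted effect of over 60% in size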
In short: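 2500 cells/well in complete medium, compound-treated 24 h at 37 C. Viability read as intracellular ATP by CellTiter-Glo luminescence after 30 min at room temperature. AC50 from Hill fits of qHTS concentration-response data.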

[4] = Cell Viability - LYMP2-013 (AID 970);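 also: series mostly up to about 92 µM; 0% = DMSO only and full inhibition = tetraoctylammonium bromide control; nearly all actives have a fitted effect of over 55% in size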
In short: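 Human lymphoblastoid LYMP2-013 cells, 2500/well, treated 24 h at 37 C in complete medium; viability as intracellular ATP by CellTiter-Glo luminescence after 30 min. AC50 from Hill fits of qHTS concentration-response.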

[5] = Cell Viability - LYMP2-015 (AID 971);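 also: 0% = DMSO only and full effect = 92 µM tetraoctylammonium bromide; nearly all actives have a fitted effect of over 55% in size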
In short: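 LYMP2-015 human lymphoblastoid cells (2500/well) in complete medium, compound-treated 24 h at 37 C; viability read as cellular ATP by CellTiter-Glo luminescence after 30 min at room temperature. AC50 from Hill-equation fits of qHTS concentration-response data.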

[6] = Cell Viability - LYMP2-017 (AID 972); also: series mostly up to about 92 µM; % is scaled to controls: 0 for no effect and ±100 for the full control effect; nearly all actives have a fitted effect of over 55% in size
In short: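 LYMP2-017 human lymphoblastoid cells (2500/well) settled 5 hr at 37 C, then exposed to compound 24 hr at 37 C in complete medium. Viability taken as intracellular ATP by CellTiter-Glo luminescence after 30 min at RT; AC50 from Hill fits.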

[7] = Cell Viability - LYMP2-021 (AID 974)
In short: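 Human lymphoblastoid LYMP2-021 cells, 2500/well in complete medium, treated 24 hours at 37 C. Intracellular ATP by CellTiter-Glo luminescence (30 min, RT); AC50 from Hill fits of concentration-response.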

[8] = Cell Viability - LYMP2-023 (AID 975)
In short: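 LYMP2-023 human lymphoblastoid cells, 2500/well, preincubated 5 hr at 37 C, then compound-treated 24 hr at 37 C in complete medium. CellTiter-Glo luminescence (ATP) after 30 min at room temperature; AC50 from Hill-equation fits; tetraoctylammonium bromide positive control.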

[9] = Cell Viability - LYMP2-025 (AID 976);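 also: series mostly up to about 92 µM; plate controls were DMSO only for no effect and tetraoctylammonium bromide control for full effect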
In short: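 Human lymphoblastoid LYMP2-025 cells, 2500/well, exposed 24 h at 37 C in complete medium in 1536-well qHTS. Viability as cellular ATP by CellTiter-Glo luminescence; AC50 from Hill fits of concentration-response data.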

[10] = Cell Viability - LYMP2-002 (AID 977);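 also: series mostly up to about 92 µM; plate controls were DMSO only for no effect and 92 µM tetraoctylammonium bromide for full effect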
In short: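 Luminescent ATP readout (CellTiter-Glo, 30 min room temperature) after 24 h compound exposure at 37 C of a human lymphoblastoid line, 2500 cells/well. AC50 values derived by standard Hill fitting of qHTS concentration-response data.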

[11] = Cell Viability - LYMP2-006 (AID 978); also: series mostly up to about 92 µM; % is scaled to controls: 0 for no effect and ±100 for the full control effect; nearly all actives have a fitted effect of over 60% in size
In short: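 Human lymphoblastoid cells, 2500 per well, were preincubated 5 hr at 37 C, then exposed to compounds for 24 hr at 37 C in complete medium. Viability was read as intracellular ATP by CellTiter-Glo luminescence; AC50 from Hill-equation fits of qHTS concentration-response data.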

[12] = Cell Viability - LYMP2-007 (AID 979);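 also: cells exposed to compound for 24 h before reading; 0% = DMSO only and the negative end = 92 µM tetraoctylammonium bromide; nearly all actives have a fitted effect of over 60% in size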
In short: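 Human lymphoblastoid LYMP2-007 cells (2500/well) preincubated 5 h at 37 C, then treated 24 h at 37 C in complete medium. Viability by CellTiter-Glo ATP luminescence after 30 min at room temperature; AC50 from Hill fits.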

[13] = Cell Viability - LYMP2-008 (AID 980); also: % is scaled to controls: 0 for no effect and ±100 for the full control effect; nearly all actives have a fitted effect of over 60% in size
In short: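 LYMP2-008 lymphoblastoid cells (2500/well) plated 5 h, then treated 24 h at 37 C in complete medium. Viability read as intracellular ATP by CellTiter-Glo luminescence after 30 min at room temperature; AC50 from Hill fits.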

[14] = Cell Viability - LYMP2-010 (AID 981)
In short: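 Human lymphoblastoid LYMP2-010 cells (2500/well) treated 24 h at 37 C in complete medium; viability read as intracellular ATP by CellTiter-Glo luminescence. AC50 from Hill fits of concentration-response data; tetraoctylammonium bromide positive control.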

[15] = Cell Viability - LYMP2-012 (AID 982)
[16] = Cell Viability - LYMP2-014 (AID 983);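 also: series mostly up to about 92 µM; plate controls were DMSO only for no effect and 92 µM tetraoctylammonium bromide for full effect; nearly all actives have a fitted effect of over 50% in size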
In short: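 LYMP2-014 human lymphoblastoid cells, 2500/well, treated 24 h at 37 C in complete medium; viability by CellTiter-Glo ATP luminescence after 30 min at room temperature. AC50 from Hill fits of qHTS concentration-response; tetraoctylammonium bromide positive control.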

[17] = Cell Viability - LYMP2-016 (AID 984)
In short: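 Human lymphoblastoid cells (LYMP2-016), 2500/well in complete medium, preincubated 5 hr at 37 C, then compound-treated 24 hr at 37 C. Intracellular ATP read by CellTiter-Glo luminescence after 30 min at room temperature; AC50 from Hill-equation concentration-response fits.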

[18] = Cell Viability - LYMP2-018 (AID 985);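 also: compound exposure lasted 24 hr at 37 °C; plate controls were DMSO only for no effect and tetraoctylammonium bromide at 92 µM for full effect; nearly all actives have a fitted effect of over 50% in size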
In short: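 Human lymphoblastoid LYMP2-018 cells, 2500/well, settled 5 hr at 37 C then exposed to compound 24 hr at 37 C; intracellular ATP measured by CellTiter-Glo luminescence. AC50 from Hill-equation concentration-response fits.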

[19] = Cell Viability - LYMP2-020 (AID 986)
In short: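 Human lymphoblastoid LYMP2-020 cells (2500/well) preincubated 5 h at 37 C, then treated 24 h at 37 C. Viability measured as intracellular ATP by CellTiter-Glo luminescence after 30 min at room temperature; AC50 from Hill fits.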

[20] = Cell Viability - LYMP2-022 (AID 987)
In short: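 LYMP2-022 lymphoblastoid cells (2500/well, complete medium) were treated with compounds for 24 hours at 37 C; intracellular ATP was then read by CellTiter-Glo luminescence after 30 min at room temperature. AC50 values were derived from Hill-equation fits.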

[21] = Cell Viability - LYMP2-024 (AID 988)
In short: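 Human lymphoblastoid LYMP2-024 cells (2500/well) rested 5 hr, then treated with compound for 24 hr at 37 C in complete medium. Viability was measured as intracellular ATP by CellTiter-Glo luminescence. AC50 values came from Hill-equation fits.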

[22] = Cell Viability - LYMP2-026 (AID 989); also: % is scaled to controls: 0 for no effect and ±100 for the full control effect; nearly all actives have a fitted effect of over 50% in size
In short: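 Human lymphoblastoid LYMP2-026 cells, 2500/well, exposed to compound 24 h at 37 C in complete medium. Viability as intracellular ATP by CellTiter-Glo luminescence; AC50 from Hill fits of qHTS concentration-response.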

[23] = Cell Viability - LYMP1-002 - Assay at 24 hr (AID 993); also: % is scaled to controls: 0 for no effect and ±100 for the full control effect
In short: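 Human lymphoblastoid LYMP1-002 cells (2500/well) treated 24 h at 37 °C; viability as intracellular ATP by CellTiter-Glo luminescence. Tetraoctylammonium bromide as positive control; AC50 from Hill-equation fits of qHTS concentration-response.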

[24] = Cell Viability - LYMP1-002 - Assay at 40 hr (AID 994)
In short: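 LYMP1-002 human lymphoblastoid cells (2500/well, complete medium) were treated with compounds for 40 hr at 37 C. Intracellular ATP was measured by CellTiter-Glo luminescence, and AC50 values came from Hill-equation fits of concentration-response data; tetraoctylammonium bromide was the positive control.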

[25] = biological target: ATP-dependent 6-phosphofructokinase (Trypanosoma brucei brucei) (UniProt O15648); experiment: qHTS Assay to Find Inhibitors of T. brucei phosphofructokinase: hit validation (AID 492961);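 also: luminescence reports ADP formed as PFK phosphorylates fructose-6-phosphate with ATP; series mostly up to about 51 µM; % is scaled to controls: 0 for no effect and ±100 for the full control effect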
Chain of ATP-dependent 6-phosphofructokinase (Trypanosoma brucei brucei) (O15648 whole entry, looked up): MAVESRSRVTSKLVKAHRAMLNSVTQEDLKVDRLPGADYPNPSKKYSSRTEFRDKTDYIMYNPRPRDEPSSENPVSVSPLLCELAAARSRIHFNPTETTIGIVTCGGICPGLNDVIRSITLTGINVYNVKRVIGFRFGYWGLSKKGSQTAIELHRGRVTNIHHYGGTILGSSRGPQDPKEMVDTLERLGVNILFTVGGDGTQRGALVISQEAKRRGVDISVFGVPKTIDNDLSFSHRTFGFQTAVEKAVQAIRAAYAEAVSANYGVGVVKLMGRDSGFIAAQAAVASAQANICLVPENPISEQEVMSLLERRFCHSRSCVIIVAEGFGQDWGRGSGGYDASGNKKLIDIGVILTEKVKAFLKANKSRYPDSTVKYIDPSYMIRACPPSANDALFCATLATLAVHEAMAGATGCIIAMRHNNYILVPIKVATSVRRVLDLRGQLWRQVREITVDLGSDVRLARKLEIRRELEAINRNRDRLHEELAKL
In short: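 PFK 1.25 nM, F6P 0.5 mM, ATP 0.1 mM, MgCl2 5 mM, 0.1 M TEA pH 8.0, Tween20 0.01%, BSA 0.1%; 45 min RT. ADP-Glo two-step detection, luminescence. qHTS titration; curve fitting with curve-class categorization.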

[26] = biological target: Ubiquitin carboxyl-terminal hydrolase 1 (Homo sapiens) (UniProt O94782); experiment: Inhibitors of USP1/UAF1: Pilot qHTS (AID 504865);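 also: rhodamine fluorescence freed from ubiquitin-rhodamine substrate followed over time; top concentration of the series differs between compounds; % is scaled to controls: 0 for no effect and ±100 for the full control effect; nearly all actives have a fitted effect of over 35% in size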
Chain of Ubiquitin carboxyl-terminal hydrolase 1 (Homo sapiens) (O94782 whole entry, looked up): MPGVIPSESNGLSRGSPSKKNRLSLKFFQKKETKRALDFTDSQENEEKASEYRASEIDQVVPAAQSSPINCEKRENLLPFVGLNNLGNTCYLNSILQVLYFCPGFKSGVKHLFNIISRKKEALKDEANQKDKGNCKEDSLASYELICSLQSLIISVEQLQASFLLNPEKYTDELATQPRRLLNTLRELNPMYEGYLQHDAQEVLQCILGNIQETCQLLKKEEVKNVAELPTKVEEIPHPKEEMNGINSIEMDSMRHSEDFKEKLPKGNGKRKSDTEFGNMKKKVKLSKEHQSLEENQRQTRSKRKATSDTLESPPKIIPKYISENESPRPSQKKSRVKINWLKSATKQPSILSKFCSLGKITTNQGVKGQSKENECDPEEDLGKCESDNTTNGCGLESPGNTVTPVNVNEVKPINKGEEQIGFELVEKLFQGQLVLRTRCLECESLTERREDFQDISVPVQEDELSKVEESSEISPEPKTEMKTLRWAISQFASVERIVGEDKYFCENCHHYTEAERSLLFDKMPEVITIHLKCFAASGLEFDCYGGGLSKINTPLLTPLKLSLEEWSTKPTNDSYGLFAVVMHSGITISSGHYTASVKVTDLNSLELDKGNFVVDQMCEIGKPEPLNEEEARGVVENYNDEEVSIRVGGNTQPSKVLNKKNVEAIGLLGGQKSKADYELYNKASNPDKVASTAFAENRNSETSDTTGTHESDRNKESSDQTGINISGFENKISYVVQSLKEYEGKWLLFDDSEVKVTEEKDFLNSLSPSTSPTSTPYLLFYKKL
In short: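 USP1/UAF1 complex (1nM) preincubated with compound 15 min at room temperature, then Ub-Rho substrate (150nM final) added. Fluorescence read kinetically at 480/540 nm, 6 reads every 60 seconds. Buffer: 50mM HEPES pH 7.8, 0.5mM EDTA, 0.1 mg/ml BSA, 1mM TCEP, 0.01% Tween-20.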

[27] = biological target: Estrogen receptor (Homo sapiens) (UniProt P03372); experiment: qHTS assay for small molecule antagonists of estrogen receptor alpha signaling (AID 588513; active = well fitted curve in the direction sought with a large enough effect in the signal ratio, with a control signal flat, not every such curve was filed as active; the % refers to the signal ratio; also: % is scaled to controls: 0 for no effect and ±100 for the full control effect)
Chain of Estrogen receptor (Homo sapiens) (P03372 whole entry, looked up): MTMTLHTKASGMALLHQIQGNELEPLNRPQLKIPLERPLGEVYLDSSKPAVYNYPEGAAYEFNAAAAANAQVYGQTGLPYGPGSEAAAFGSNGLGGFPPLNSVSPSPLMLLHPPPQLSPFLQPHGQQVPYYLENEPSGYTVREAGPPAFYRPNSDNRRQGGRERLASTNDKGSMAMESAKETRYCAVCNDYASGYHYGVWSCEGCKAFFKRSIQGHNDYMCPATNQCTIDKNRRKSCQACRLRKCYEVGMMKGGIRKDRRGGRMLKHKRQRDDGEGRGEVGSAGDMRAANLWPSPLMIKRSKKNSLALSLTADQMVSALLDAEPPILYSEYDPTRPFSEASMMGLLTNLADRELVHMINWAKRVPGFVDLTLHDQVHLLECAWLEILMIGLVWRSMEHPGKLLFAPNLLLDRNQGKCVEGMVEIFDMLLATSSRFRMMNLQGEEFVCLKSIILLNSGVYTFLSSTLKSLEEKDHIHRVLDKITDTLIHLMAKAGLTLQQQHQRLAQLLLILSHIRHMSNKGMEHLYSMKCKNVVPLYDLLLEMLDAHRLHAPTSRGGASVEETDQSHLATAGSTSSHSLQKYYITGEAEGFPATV
In short: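 ER-alpha-UAS-bla GripTite HEK 293 cells in medium with 2% charcoal/dextran-treated FBS were preincubated 4 h at 37 C, dosed with compound (1:2 titration), stimulated with 0.5nM 17-beta-estradiol for 18 h, then read by CCF4 beta-lactamase fluorescence.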

[28] = biological target: Estrogen receptor (Homo sapiens) (UniProt P03372); experiment: qHTS assay for small molecule agonists of estrogen receptor alpha signaling (AID 588514; calls by dose curve;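 also: 0% = vehicle only and 100% = reference agonist; nearly all actives have a fitted effect of over 70% in size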)
In short: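 ER-alpha-UAS-bla GripTite HEK293 cells, 5000/well in 2% charcoal/dextran-stripped FBS medium, treated with compound titrations 18 h at 37 C. CCF4 beta-lactamase read by fluorescence after 2 h RT; normalised to 20 nM 17-beta-estradiol (100%) and DMSO (0%), Hill fit for EC50 and efficacy.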

[29] = biological target: Bile acid receptor (Homo sapiens) (UniProt Q96RI1); experiment: qHTS assay for small molecule antagonists of farnesoid X receptor signaling (AID 588526; calls by dose curve; also: % is scaled to controls: 0 for no effect and ±100 for the full control effect)
Chain of Bile acid receptor (Homo sapiens) (Q96RI1 whole entry, looked up): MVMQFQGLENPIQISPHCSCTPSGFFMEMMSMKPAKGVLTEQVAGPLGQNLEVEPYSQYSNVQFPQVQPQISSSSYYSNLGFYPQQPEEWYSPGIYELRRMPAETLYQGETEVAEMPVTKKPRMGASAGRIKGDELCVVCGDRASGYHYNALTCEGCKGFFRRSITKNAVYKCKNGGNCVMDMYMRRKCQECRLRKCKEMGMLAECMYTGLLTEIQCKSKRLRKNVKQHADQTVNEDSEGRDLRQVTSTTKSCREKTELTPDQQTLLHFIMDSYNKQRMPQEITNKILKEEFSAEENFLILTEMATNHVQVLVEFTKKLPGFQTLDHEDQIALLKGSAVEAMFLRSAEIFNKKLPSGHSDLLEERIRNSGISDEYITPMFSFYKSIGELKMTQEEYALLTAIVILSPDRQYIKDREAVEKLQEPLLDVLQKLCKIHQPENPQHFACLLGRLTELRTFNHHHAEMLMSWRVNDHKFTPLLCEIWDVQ
In short: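 Concentration-response titrations were fitted to the Hill equation for half-maximal inhibition and maximal response, with data normalised to 50 uM chenodeoxycholic acid and DMSO control wells. Cells: FXR-UAS-bla HEK293T, dialyzed FBS.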

[30] = biological target: Glucocorticoid receptor (Homo sapiens) (UniProt P04150); experiment: qHTS assay for small molecule antagonists of glucocorticoid receptor signaling (AID 588533; active = well fitted inhibition curve with a large enough effect in the signal ratio, with a control signal flat, not every such curve was filed as active; the % refers to the signal ratio)
Chain of Glucocorticoid receptor (Homo sapiens) (P04150 whole entry, looked up): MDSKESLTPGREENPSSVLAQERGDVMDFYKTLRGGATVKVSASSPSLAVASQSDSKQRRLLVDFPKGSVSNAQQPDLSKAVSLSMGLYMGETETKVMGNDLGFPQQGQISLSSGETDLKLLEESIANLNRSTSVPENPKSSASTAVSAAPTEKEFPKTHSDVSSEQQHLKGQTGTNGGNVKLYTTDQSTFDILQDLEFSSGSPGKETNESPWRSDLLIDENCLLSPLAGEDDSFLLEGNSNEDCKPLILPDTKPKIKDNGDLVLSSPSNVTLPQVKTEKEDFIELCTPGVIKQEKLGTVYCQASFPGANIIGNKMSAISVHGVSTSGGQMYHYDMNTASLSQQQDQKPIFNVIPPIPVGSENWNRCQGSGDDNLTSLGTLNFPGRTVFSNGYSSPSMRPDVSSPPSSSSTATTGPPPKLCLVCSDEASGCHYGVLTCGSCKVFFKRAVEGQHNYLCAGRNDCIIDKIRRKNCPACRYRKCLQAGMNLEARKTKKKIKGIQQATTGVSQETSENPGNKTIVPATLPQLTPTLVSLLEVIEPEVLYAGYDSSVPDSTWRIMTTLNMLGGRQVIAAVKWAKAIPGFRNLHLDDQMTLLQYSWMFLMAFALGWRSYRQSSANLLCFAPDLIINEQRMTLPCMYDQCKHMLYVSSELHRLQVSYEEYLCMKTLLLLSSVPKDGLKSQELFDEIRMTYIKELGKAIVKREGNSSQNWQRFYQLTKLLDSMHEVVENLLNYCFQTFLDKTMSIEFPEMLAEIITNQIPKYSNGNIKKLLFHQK
In short: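 Antagonist-mode qHTS: compound titrations added to GRE-bla HeLa cells, then dexamethasone 2 nM final; 18 h, 37 C. CCF4 FRET fluorescence normalized to dexamethasone and DMSO; IC50 from Hill fit.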

[31] = biological target: Peroxisome proliferator-activated receptor gamma (Homo sapiens) (UniProt P37231); experiment: qHTS assay for small molecule agonists of peroxisome proliferator-activated receptor gamma signaling (AID 588536; active = well fitted curve in the direction sought with a large enough effect in the signal ratio, with a control signal flat, not every such curve was filed as active; the % refers to the signal ratio;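 also: 0% = DMSO basal wells and 100% = rosiglitazone at 2 µM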)
Chain of Peroxisome proliferator-activated receptor gamma (Homo sapiens) (P37231 whole entry, looked up): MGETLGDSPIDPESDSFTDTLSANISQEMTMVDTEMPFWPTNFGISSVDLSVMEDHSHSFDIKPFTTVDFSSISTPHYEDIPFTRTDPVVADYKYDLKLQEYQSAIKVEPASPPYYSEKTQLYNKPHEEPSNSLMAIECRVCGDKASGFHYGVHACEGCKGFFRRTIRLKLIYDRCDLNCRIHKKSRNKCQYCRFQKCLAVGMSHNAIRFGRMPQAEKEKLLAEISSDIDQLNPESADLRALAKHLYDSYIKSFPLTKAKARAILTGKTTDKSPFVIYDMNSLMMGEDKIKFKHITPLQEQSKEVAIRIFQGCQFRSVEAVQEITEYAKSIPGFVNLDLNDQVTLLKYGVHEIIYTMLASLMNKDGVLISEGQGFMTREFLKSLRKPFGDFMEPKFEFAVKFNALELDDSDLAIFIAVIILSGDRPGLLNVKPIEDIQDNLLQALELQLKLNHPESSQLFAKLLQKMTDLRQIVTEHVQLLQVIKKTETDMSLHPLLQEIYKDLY
In short: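 GeneBLAzer PPAR-gamma-UAS-bla HEK293 cells in 1% charcoal/dextran-treated FBS medium were treated 16 h at 37 C with compounds. Beta-lactamase activity was read by CCF4 ratio (460/530 nm). Response was normalized to 2 uM rosiglitazone (100%) and DMSO, then Hill-fitted for EC50 and efficacy.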

[32] = qHTS assay for small molecule agonists of retinoid X receptor alpha signaling (AID 588544; calls by dose curve); conditions: HEK293T RXRa-UAS-bla, beta-lactamase reporter, 18 h; 530 nm emission
[33] = biological target: Retinoic acid receptor RXR-alpha (Homo sapiens) (UniProt P19793); experiment: as above
Chain of Retinoic acid receptor RXR-alpha (Homo sapiens) (P19793 whole entry, looked up): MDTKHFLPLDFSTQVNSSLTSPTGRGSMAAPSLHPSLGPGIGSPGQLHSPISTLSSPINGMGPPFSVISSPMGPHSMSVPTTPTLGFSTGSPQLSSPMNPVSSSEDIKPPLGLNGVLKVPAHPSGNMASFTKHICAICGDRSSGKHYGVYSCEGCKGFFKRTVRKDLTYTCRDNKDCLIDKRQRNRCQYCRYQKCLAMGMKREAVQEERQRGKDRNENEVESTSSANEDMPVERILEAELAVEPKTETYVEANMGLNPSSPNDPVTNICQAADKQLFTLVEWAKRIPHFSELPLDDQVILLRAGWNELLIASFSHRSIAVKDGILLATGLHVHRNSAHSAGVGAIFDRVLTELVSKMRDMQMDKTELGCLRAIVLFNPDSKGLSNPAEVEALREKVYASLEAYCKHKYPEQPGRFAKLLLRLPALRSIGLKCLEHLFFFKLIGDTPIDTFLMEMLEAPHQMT

[34] = biological target: Thyroid hormone receptor beta (Homo sapiens) (UniProt P10828); experiment: qHTS assay for small molecule agonists of thyroid hormone receptor beta signaling (AID 588545; calls by dose curve)
Chain of Thyroid hormone receptor beta (Homo sapiens) (P10828 whole entry, looked up): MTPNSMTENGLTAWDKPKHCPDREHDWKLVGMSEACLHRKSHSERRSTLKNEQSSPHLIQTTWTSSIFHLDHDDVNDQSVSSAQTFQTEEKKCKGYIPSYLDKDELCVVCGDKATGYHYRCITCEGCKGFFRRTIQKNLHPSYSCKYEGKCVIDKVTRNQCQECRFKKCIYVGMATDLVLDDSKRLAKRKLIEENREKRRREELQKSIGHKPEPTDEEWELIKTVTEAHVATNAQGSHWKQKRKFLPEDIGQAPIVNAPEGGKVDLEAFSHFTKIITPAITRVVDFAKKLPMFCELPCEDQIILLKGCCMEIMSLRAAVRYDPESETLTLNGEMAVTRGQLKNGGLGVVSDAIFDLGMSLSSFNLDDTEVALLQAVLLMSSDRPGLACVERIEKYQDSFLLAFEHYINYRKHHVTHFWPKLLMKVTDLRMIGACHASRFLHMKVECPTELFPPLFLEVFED
In short: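 Agonist-mode beta-lactamase reporter assay, HEK 293 cells, 2% charcoal/dextran FBS; cells plated 4 hrs, compound 18 hrs at 37 C, CCF4 2 hrs RT. Normalized to 10 nM T3 (100%) and DMSO (0%); Hill fit gives EC50, efficacy.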

[35] = biological target: Thyroid hormone receptor beta (Homo sapiens) (UniProt P10828); experiment: qHTS assay for small molecule antagonists of thyroid hormone receptor beta signaling (AID 588547; active = well fitted inhibition curve with a large enough effect in the signal ratio, with a control signal flat, not every such curve was filed as active; the % refers to the signal ratio); conditions: TR-UAS-bla HEK293, beta-lactamase ratio, antagonist mode, 18 h
In short: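 TR-UAS-bla GripTite HEK293 cells in 2% charcoal/dextran FBS medium were preincubated 4 h at 37 C, given compound (0.59 nM to 92 uM) plus 0.4 nM T3 (final) for 18 h, then CCF4 for 2 h at RT; Hill fit gave IC50.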

[36] = biological target: Luciferin 4-monooxygenase (Photinus pyralis) (UniProt P08659); experiment: Biochemical firefly luciferase enzyme assay for NPC (AID 624030);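 also: purified P. pyralis luciferase at 10 nM with luciferin and ATP substrate; series mostly up to about 59 µM; 0% = DMSO and -100% = full luciferase inhibition by PTC124 control; nearly all actives have a fitted effect of over 70% in size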
In short: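 Counter-screen for direct inhibition of the luciferase enzyme by approved-drug library compounds, run at 10 nM enzyme in 50 mM Tris acetate (final). Luminescence was read within 5 min of enzyme-buffer addition and normalized to PTC124 versus DMSO (0%).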

[37] = S16 Schwann cell viability assay (CellTiter-Glo assay) (AID 624031);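 also: native untransfected S16 rat Schwann cells; series mostly up to about 58 µM; plate controls were DMSO-treated cells for no effect and cell-free wells for full effect; nearly all actives have a fitted effect of over 70% in size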
In short: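 Parental S16 cells, 24 h compound, 37 °C. ATP-luminescence viability; DMSO = 0% activity, empty wells as reference; curves classified by fit quality and efficacy.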

[38] = S16 Schwann cell PMP22 intronic element beta-lactamase assay (AID 624044; calls by dose curve;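 also: 0% = DMSO and -100% = potassium clavulanate positive control; nearly all actives have a fitted effect of over 15% in size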)
In short: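 Rat S16 Schwann cells with beta-Lac driven by a PMP22 intronic element, compound-treated 24 h at 37 °C. LiveBLAzer FRET B/G read: 460 nm normalized to potassium clavulanate vs DMSO; 535 nm FRET as viability; concentration-effect curves classified.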

C[C@@H]1[C@H](O)[C@@H](C)/C=C/C=C/C=C/C=C/C=C/C=C/C=C/[C@H](O[C@@H]2O[C@H](C)[C@@H](O)[C@H](N)[C@@H]2O)C[C@@H]2O[C@](O)(C[C@@H](O)C[C@@H](O)[C@H](O)CC[C@@H](O)C[C@@H](O)CC(=O)O[C@H]1C)C[C@H](O)[C@H]2C(=O)O
19.3%: max response [32]
inactive: outcome [1] | outcome [2] | outcome [3] | outcome [4] | outcome [5] | outcome [6] | outcome [7] | outcome [8] | outcome [9] | outcome [10] | outcome [11] | outcome [12] | outcome [13] | outcome [14] | outcome [15] | outcome [16] | outcome [17] | outcome [18] | outcome [19] | outcome [20] | outcome [21] | outcome [22] | outcome [23] | outcome [24] | outcome [25] | Potency [26] | outcome [27] | outcome [28] | Potency [29] | Potency [30] | outcome [31] | outcome [33] | outcome [34] | activity change % (negative = inhibition) [35] 2.02% | Potency [36] | outcome [37] | outcome [38]
